IL1B secr inh: inhibitors of inflammasome signaling (IL-1 beta secretion); THP-1 LPS/ATP IL-1B secretion, AlphaLISA, 16 h; active compounds read low; activity change, % at 57.5 µM; actives 4.7% (n = 360,000); in the data active = activity change below about -50%; inconclusive = mostly about -30% to -49%
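Secreted IL-1B measured by AlphaLISA bead assay after 16 h compound exposure of THP-1 cells; compounds (final up to 57.5 uM) added 1 h before LPS (250 ng/mL) and ATP (1.25 mM) stimulation; lower signal means less secretion.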
CtBP-E1A inh: inhibitors of CtBP/E1A interaction; AlphaScreen GST-E1A/His-CtBP binding, 1536-well; active compounds read low; AID 651724; actives 0.49% (n = 340,000); activity change, % (test concentration not listed); in the data active = activity change below about -65%; inconclusive = mostly about -30% to -63%
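In 5 uL wells, 23 nL compound meets equimolar GST-E1A and His-CtBP (5X stock 125 nM each) for 2 h, 37 °C. Beads (5X, 50 ug/mL) then 1 h, 37 °C, dark.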
TDP1 block: blocks human tyrosyl-DNA phosphodiesterase 1; recombinant TDP1, AlphaScreen DNA substrate cleavage; Q9NUW8; actives 0.28% (n = 350,000); Potency, µM (titrated, usually from 130 µM), for inactives: at the highest dose activity change, negative = inhibition, hits mostly inhibitors; AID 485290; also: potency is read from the fitted curve at half-maximal effect; nearly all actives have a fitted effect of over 40% in size
Target sequence (Q9NUW8 whole entry, looked up): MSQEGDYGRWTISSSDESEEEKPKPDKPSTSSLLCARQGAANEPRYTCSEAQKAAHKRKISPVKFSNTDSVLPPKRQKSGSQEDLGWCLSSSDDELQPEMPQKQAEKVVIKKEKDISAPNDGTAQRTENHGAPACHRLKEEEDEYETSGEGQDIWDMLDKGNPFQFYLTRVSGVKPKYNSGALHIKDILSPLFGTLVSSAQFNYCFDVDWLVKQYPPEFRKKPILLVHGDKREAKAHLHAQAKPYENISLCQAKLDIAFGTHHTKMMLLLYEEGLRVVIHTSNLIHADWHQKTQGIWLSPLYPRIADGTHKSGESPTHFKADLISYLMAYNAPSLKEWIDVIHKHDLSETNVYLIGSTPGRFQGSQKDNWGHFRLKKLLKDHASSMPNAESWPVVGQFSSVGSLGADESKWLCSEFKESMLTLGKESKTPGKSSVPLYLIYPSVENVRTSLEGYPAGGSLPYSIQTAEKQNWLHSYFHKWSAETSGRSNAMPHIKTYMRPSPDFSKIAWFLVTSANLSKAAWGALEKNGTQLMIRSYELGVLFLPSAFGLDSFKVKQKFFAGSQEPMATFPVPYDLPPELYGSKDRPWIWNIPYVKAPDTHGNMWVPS
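Here, a 5' biotin and 3' phosphotyrosine-FITC DNA oligonucleotide reports Tdp1 activity: intact substrate bridges AlphaScreen beads, while cleavage leaves a 3' phosphate and drops signal. All incubations at room temperature.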
Six1-Eya2 blk: blocks human Six1 binding to Eya2 | actives 0.56% (n = 360,000) | activity change, % (test concentration not listed) | AlphaScreen GST-Six1/His-Eya2 binding, biochemical; active compounds read low; in the data active = activity change below about -65%; inconclusive = mostly about -30% to -63%
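Homogeneous AlphaScreen proximity assay pairing GST-Six1 with His-tagged Eya2 (added as 5X mix: 250 nM and 500 nM) in 50 mM Tris pH 8.0, 300 mM NaCl, 1 mM TCEP. Glutathione donor and nickel acceptor beads; 1 h, 37 °C, dark.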
DT40 TDP1 CPT: growth inhibition of DT40 Tdp1-/-;hTDP1 cells with camptothecin (screen for TDP1 inhibitors) | chicken DT40 Tdp1-/-;hTDP1 cells + 20 nM CPT, ATP luminescence, 48 h | Potency, µM (top dose mostly 46.2 µM), for the others: at the highest dose activity change, negative = growth inhibition, usual class: inhibitors | actives 12% (n = 420,000); also: potency is read from the fitted curve at half-maximal effect; nearly all actives have a fitted effect of over 55% in size
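Chicken DT40 Tdp1-/- cells stably complemented with human TDP1 were seeded at 400 cells/well in medium containing 20 nM camptothecin, exposed to pin-transferred compounds, and grown at 37 °C for at least 48 hr. Viability was read as ATP luminescence.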
DT40 TDP1 no CPT: qHTS for Inhibitors of human tyrosyl-DNA phosphodiesterase 1 (TDP1): qHTS in cells in absence of CPT. AID 686978, 2013. actives 15% (n = 420,000). DT40 Tdp1-/- hTDP1 cells, no CPT, ATP luminescence, 48 h. Potency, µM (highest dose often 46.2 µM), without a hit: at the top dose activity change, negative = growth inhibition, actives largely listed as inhibitors; also: potency is read from the fitted curve at half-maximal effect; nearly all actives have a fitted effect of over 55% in size
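Seeded 400 DT40-hTDP1 cells/well (vehicle DMSO, no 20 nM CPT); pinned compounds; ≥48 hr at 37 °C; CellTiter-Glo luminescence as viability measure.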
* = called active by the depositor; ? = inconclusive; nt = not tested or not shown; [ ] = dose if it differs, or a comment. This is a sample that favours compounds with a hit; in the whole collection about 18% have one here. Unless noted, calls follow the shape of the dose curve; as a rule, active = well fitted curve in the direction sought with a large enough effect; inconclusive = small, poorly fitted or top-dose-only effect, or another doubt; inactive = no such curve, though single readings can be large; an effect the other way counts as inactive or inconclusive. % is scaled to controls: 0 for no effect and ±100 for the full control effect.

SMILES	IL1B secr inh	CtBP-E1A inh	TDP1 block	Six1-Eya2 blk	DT40 TDP1 CPT	DT40 TDP1 no CPT
O=C(NCc1cc(C(F)(F)F)cc(C(F)(F)F)c1)C1CC(c2ccccc2F)=NO1 (centres undefined)	-19	7	nt	5	?	?
COc1cccc2c(C)nc(Nc3nc(CSc4nnc(C)s4)cc(=O)[nH]3)nc12	-6	-10	0%	-9	23µM*	18µM*
CCN(C(=O)COC(=O)c1nc2nc(C)cc(C)n2n1)C1CCCCC1	15	9	0%	1	-11%	-2%
O=[N+]([O-])c1nn(-c2ccccc2)n(O)c1=NC1CCN(Cc2ccccc2)CC1	?	-7	0%	-2	3.3µM*	9.2µM*
CCc1sc(C(=O)N2CCN(C(=O)c3ccccc3)CC2)cc1C	?	-4	1%	-3	-23%	-12%
Cc1ncsc1CCSc1nc2ccccc2c(=O)n1C	-11	-15	-1%	-13	?	23µM*
CCC1CCCCN1S(=O)(=O)c1ccccc1 (centres undefined)	17	3	0%	-3	?	?
CCC1(c2ccccc2)NC(=O)N(CC(=O)Nc2cc(C(F)(F)F)ccc2N2CCCC2)C1=O (centres undefined)	-6	1	nt	-8	-22%	-13%
COC(=O)C1=C(C)N(CC2CCCO2)C(=O)C1 (centres undefined)	-1	-2	2%	-2	-6%	-24%
CCCCn1nnnc1C(c1cc2ccccc2o1)N(C)Cc1ccccc1 (centres undefined)	16	2	nt	1	?	23µM*
O=C(O)c1cc(S(=O)(=O)Nc2cccc3ccccc23)c(Cl)cc1Cl	28	-9	10%	3	-10%	-13%
CCCn1c(SCc2ccc(Cl)cc2)nc2c1c(=O)[nH]c(=O)n2C	-10	-1	4%	-3	?	16µM*
CC(C)CCn1c(N)c(S(=O)(=O)c2cccs2)c2nc3ccccc3nc21	-88*	6	5%	-3	?	?
COc1ccc(-n2ncc(Cl)c(Cl)c2=O)cc1	-107*	-3	0%	0	4.1µM*	2.9µM*
Cc1ccc(S(=O)(=O)N(C)C)cc1NC(=S)NC(C)CCC(C)C (centres undefined)	18	0	-2%	19	23µM*	21µM*
CN(Cc1ccccc1)C(=O)CN1C(=O)NC2(CCCCCCC2)C1=O	0	-9	0%[56.1 µM]	11	-15%	?
CN(C1CCCCC1)S(=O)(=O)CCNC(=O)c1ccccc1	4	-3	nt	2	2%	4%
O=C(Cn1c(=O)c2sccc2n(Cc2ccc([N+](=O)[O-])cc2)c1=O)NCCc1ccccc1	-28	-89*	3%	?	?	13µM*
COc1cc(OC)cc(-c2nnc(SCC(=O)N3CCCc4ccccc43)o2)c1	-3	2	-4%	0	?	21µM*
CCOC(=O)c1cc(-c2ccc(OC)cc2)n(CCC(=O)NCCc2ccccc2)c1C	nt	nt	9%	nt	21µM*	18µM*
N#Cc1ccc(-c2csc(NNC(=O)c3ccc(Br)cc3)n2)cc1	-2	-16	10%	-28	5.2µM*	5.8µM*
Cc1cc(NC(=O)C(C)SCC(=O)OC(C)C(=O)Nc2cccc(C#N)c2)no1 (centres undefined)	18	12	0%	8	11%	1%
FC(F)(F)c1nc(-c2cccnc2)ncc1-c1nnnn1-c1ccccc1	-11	-8	1%	-3	?	16µM*
COc1cc2sc(-c3ccc(S(C)(=O)=O)cc3)c(C(=O)NCCCCO)c2cc1OC	-12	5	1%	0	5%	-6%
Cc1ccnc2nc(C(=O)OCC(=O)c3ccc(NC(=O)CC(C)C)cc3)nn12	15	0	-4%	4	13%	-8%
SMILES	IL1B secr inh	CtBP-E1A inh	TDP1 block	Six1-Eya2 blk	DT40 TDP1 CPT	DT40 TDP1 no CPT
O=C(OCc1ccccc1C(F)(F)F)c1ccc(Br)c(S(=O)(=O)N2CCOCC2)c1	-12	1	nt	4	?	?
Cn1c(SCc2ccccc2)nc2c1c(=O)[nH]c(=O)n2C	26	3	nt	16	-17%	-1%
CC(C)CCNC(=O)NC(=O)CSc1nnc(-c2ccccc2Br)o1	12	13	3%	2	-19%	?
CCOC(=O)c1c(C)oc2c1cc(NS(=O)(=O)c1ccc(C)cc1)c1ccccc12	nt	nt	7%[12.3 µM]	nt	?	21µM*
O=C(O)/C=C/C(=O)Nc1ccc(S(=O)(=O)Nc2nccs2)cc1	13	-1	7%	2	-1%	2%
C=CCn1c(C)cc(C2=NNC(=NC(C)(C)C)SC2)c1C	-77*	-18	10%	-10	?	?
O=C(Cc1ccc(S(=O)(=O)N2CCOCC2)s1)Nc1ccccc1N1CCOCC1	25	-2	6%	2	?	12µM*
Cc1cccc(CCN2C(Nc3ccccc3)=NC[C@@H]2C)c1	-27	-7	-5%	2	-29%	?
CC1CCC(C(C)[C@H]2CCC3C4CC(=O)C5C[C@@H](O)CC[C@]5(C)C4CC[C@@]32C)=NC1 (some centres undefined)	nt	nt	8%	nt	-8%[9.04 µM]	-18%[9.04 µM]
O=C(Nc1ccccc1N1CCCCC1)c1ccc(F)c(S(=O)(=O)N2CCOCC2)c1	21	10	0%	0	16µM*	21µM*
CCOC(=O)c1cccc(NC(=O)CCc2c(C)nc3c4cccnc4nn3c2C)c1	nt	nt	9%	nt	?	-27%
Cc1ccc2sc(N3CCN(C(=O)CCS(=O)(=O)c4ccc(Cl)cc4)CC3)nc2c1C	nt	nt	5%	nt	4.1µM*	2.3µM*
COC(=O)CSc1nc2cc(C)ccc2cc1C#N	0	7	0%	12	18µM*	16µM*
CSCCC(NC(=O)COc1ccccc1)C(=O)N1CCCC(C)C1 (centres undefined)	-17	-27	4%	-12	-24%	-12%
